Screening results as filed in PubChem BioAssay.
A selection: hits, their analogues and other compounds. The true share with any hit is near 21%.
Pf growth 48h: inhibits P. falciparum growth in the first generation, 48 h; actives 5.9% (n = 310,000); AID 504832; Potency, µM (highest dose often 28.7 µM), for the others: at the highest dose activity change, negative = inhibition, actives largely listed as inhibitors; P. falciparum luciferase growth in erythrocytes, 48 h; further: potency means the concentration at half of the fitted maximal effect; on the % scale 0 is the no-effect control and ±100 the full control effect
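In quantitative HTS format, infected erythrocytes bearing luciferase-reporter parasites were treated for a single generation at 37 C. Luminescence after adding detection reagent served as the growth measure.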
Pf growth 96h: P. falciparum growth inhibition at 96 hour, primary screen for plastid delayed-death inhibitors. P. falciparum luciferase reporter growth, 96 h. Potency, µM (doses to about 28.7 µM), for inactives: at the top dose activity change, negative = inhibition, usual class: inhibitors. actives 6.9% (n = 320,000); further: potency means the concentration at half of the fitted maximal effect; on the % scale 0 is the no-effect control and ±100 the full control effect
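Cell-based qHTS: luciferase-tagged P. falciparum in erythrocytes (2% hematocrit, 0.05% parasitemia final) incubated with compounds for 96 hours, 37 C, 5% CO2; luciferase detection reagent then added and luminescence measured.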
NS1 inh: blocks influenza NS1 protein function. Potency, µM (doses to about 46.1 µM), inactives show top-dose activity, positive = more growth. actives 0.4% (n = 270,000); calls by dose curve; further: potency means the concentration at half of the fitted maximal effect; actives are rising curves; nearly all actives have a fitted effect of over 50% in size
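OD600 was taken as the measure of yeast growth restored by compound in an NS1-expressing S. cerevisiae strain. Cells had been washed out of glucose medium and diluted 1:100 into galactose -URA medium, pH 6.0.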
Shiga inhibitor: Shiga toxin inhibition | Vero cells, Shiga toxin protein synthesis inhibition reporter | actives 9.2% (n = 290,000) | inhibition, % at 38.7 µM; in the data active means inhibition mostly above about 28%, no sharp cut-off; inactive means mostly below about 43%; further: 0% is about no effect
Sm TGR block: S. mansoni TGR enzyme inhibition. Q962Y6. AID 485364. actives 3% (n = 360,000). purified TGR, DTNB reduction, TNB absorbance 405 nm. Potency, µM (series often up to 114 µM), inactives show at the top dose activity change, negative = inhibition, usual class: inhibitors; further: potency means the concentration at half of the fitted maximal effect; on the % scale 0 is the no-effect control and ±100 the full control effect; nearly all actives have a fitted effect of over 60% in size
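First, TGR (20 nM dispensed) and NADPH were mixed with compound. Second, a 15 min room-temperature incubation followed. Third, further NADPH and then DTNB were added to start the reaction. Finally, TNB absorbance was monitored kinetically.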
Cycloheximide cs: counter-screen hit for Shiga toxin inhibitors, cycloheximide | cell reporter, cycloheximide protein synthesis inhibition counterscreen | max response, % | actives 12% (n = 300,000) | AID 2314; in the data active means max response mostly above about 13%, no sharp cut-off; inactive means mostly below about 14%; further: read at 38.3 µM for the half of the compounds with a filed dose; 0% is about no effect
* marks the source's active call; other numbers are inactive results; [ ] = remark or other dose. Unless noted, the call rests on the fitted dose curve; in most records, active means well fitted curve in the direction sought with a large enough effect; inconclusive means small, poorly fitted or top-dose-only effect, or another doubt; inactive means no such curve, though single readings can be large; an effect the other way counts as inactive or inconclusive.

For Cc1cccc(Sc2nc(-c3ccccc3)ccc2C#N)c1 the results were Pf growth 48h -13%, Pf growth 96h inconclusive, NS1 inh -6%, Shiga inhibitor -11, Sm TGR block 2% and Cycloheximide cs 9.
`CC(=O)c1c(C)[nH]c(C(=O)OCC(=O)Nc2ccc(Cl)cc2[N+](=O)[O-])c1C` gave Pf growth 48h 0%, Pf growth 96h -15%, NS1 inh -2%, Shiga inhibitor -8, Sm TGR block 1% and Cycloheximide cs -3.
`CCc1nnc(NC(=O)CCN2C(=O)c3ccccc3S2(=O)=O)s1` gave Pf growth 48h 1%, Pf growth 96h inconclusive, NS1 inh -2%, Shiga inhibitor -21, Sm TGR block 0% and Cycloheximide cs -1.
CC(=O)c1ccc(OC(C)c2nc3ccccc3s2)cc1 (stereo unspecified) was read as Pf growth 48h 59%, Pf growth 96h -17%, NS1 inh -47%, Shiga inhibitor 75*, Sm TGR block -7% and Cycloheximide cs 30*.
For Cc1ccc2cc(CN(CC(C)C)S(=O)(=O)c3cccc4nonc34)c(=O)[nH]c2c1 the results were Pf growth 48h inconclusive, Pf growth 96h 10µM*, NS1 inh 19%, Shiga inhibitor -7, Sm TGR block -2% and Cycloheximide cs -11.
For Cc1c(C(=O)N2CCCCCC2)c(S(=O)(=O)Nc2cccc(F)c2)c(C)n1C the results were Pf growth 48h 4%, Pf growth 96h 30%, NS1 inh 0%, Shiga inhibitor -10, Sm TGR block -11% and Cycloheximide cs -1.
COc1ccc(CNC(=O)C2CC(c3cccc(OC)c3)=NO2)cc1 (stereo unspecified) was read as Pf growth 48h -17%, Pf growth 96h -36%, NS1 inh -31%, Shiga inhibitor 8, Sm TGR block 6% and Cycloheximide cs 3.
O=C1C2C3C=CC(C4CC34)C2C(=O)N1/N=C/c1c[nH]c2ccccc12 (stereo unspecified) was read as Pf growth 48h inactive, Pf growth 96h -41%, Shiga inhibitor 115*, Sm TGR block 1% and Cycloheximide cs 46*.
CCOC(=O)/C(=C/c1ccc(OC(=O)c2ccncc2)cc1)C(C)=O was read as Pf growth 48h 10%, Pf growth 96h 17%, NS1 inh -1%, Shiga inhibitor -16, Sm TGR block inconclusive and Cycloheximide cs 9.
Screening N[C@@H](CCCCNC(=O)CCCC[C@@H]1SC[C@H]2NC(=O)N[C@H]12)C(=O)O returned Shiga inhibitor 18 and Cycloheximide cs 11.
Screening Cc1cc(NC(=O)Nc2ccc(C)c(C)c2)no1 returned Pf growth 48h 34%, Pf growth 96h -7%[5.75 µM], NS1 inh -6%, Shiga inhibitor 97*, Sm TGR block 21% and Cycloheximide cs 43*.
For OCC[n+]1ccc(/C=C/c2c[nH]c3ccccc23)cc1 the results were Pf growth 48h 0.59µM*, Pf growth 96h inconclusive, NS1 inh 0%, Shiga inhibitor 11, Sm TGR block -7% and Cycloheximide cs 2.
For Cc1ccc(S(=O)(=O)Nc2nc3c(s2)C(=O)CC(C)(C)C3)cc1 the results were Pf growth 48h 9%, Pf growth 96h inconclusive, NS1 inh 4%, Shiga inhibitor -15 and Cycloheximide cs 9.
`O=c1c(Br)c(NCc2ccccc2)cnn1-c1ccc(F)cc1` gave Pf growth 48h 21%, Pf growth 96h 12%, NS1 inh -6%, Shiga inhibitor 40*, Sm TGR block 0% and Cycloheximide cs 26*.
CCNc1c([N+](=O)[O-])c(=O)n(CC)c2ccccc12 was read as Pf growth 48h -1%, Pf growth 96h 10%, NS1 inh 2%, Shiga inhibitor 1, Sm TGR block -5% and Cycloheximide cs -3.
For CCCCc1nc2ccccc2n2c(-c3ccc(OC)cc3)c3c(=O)n(C)c(=O)n(C)c3c12 the results were Sm TGR block 0%.
Screening Cn1ccsc1=NC(=O)c1ccc(CS(C)(=O)=O)cc1 returned Pf growth 48h 64%, Pf growth 96h 50%, NS1 inh -4%, Shiga inhibitor 39*, Sm TGR block 4% and Cycloheximide cs 12.
COc1cc(C2NC(=S)NC(O)(C(F)(F)F)C2C(=O)c2cccs2)cc(OC)c1O (stereo unspecified) was read as Pf growth 48h 58%, Pf growth 96h 48%, NS1 inh 1%, Shiga inhibitor 11*, Sm TGR block -5% and Cycloheximide cs 40*.
For CCOc1cc(C2c3c(oc4ccccc4c3=O)C(=O)N2Cc2ccccc2Cl)ccc1O (stereo unspecified) the results were Sm TGR block 0%.
Screening CCCC1(c2ccccc2)NC(=O)N(CC(=O)Nc2cc(C)ccc2OC)C1=O (stereo unspecified) returned Pf growth 48h inconclusive, Pf growth 96h 7%, NS1 inh 14%, Shiga inhibitor -7, Sm TGR block 5% and Cycloheximide cs -2.
`CCc1ccccc1OCC(=O)Nc1cccc(S(=O)(=O)NC2=NCCC2)c1` gave Pf growth 48h -25%, Pf growth 96h inconclusive and Sm TGR block -5%.
Cc1cccc(NC(=O)c2cc(-c3cc(Cl)ccc3O)n[nH]2)c1 was read as Pf growth 48h 2.6µM*, Pf growth 96h 2.3µM*, NS1 inh 1%, Shiga inhibitor 76*, Sm TGR block 7% and Cycloheximide cs 37*.
COc1ccc(OC)c(NC(=O)NNC(=O)CCCOc2ccc(Cl)cc2C)c1 was read as Pf growth 48h 5%, Pf growth 96h inconclusive, NS1 inh 1%, Shiga inhibitor -5 and Cycloheximide cs -2.
For COc1ccc(Br)cc1/C=C/c1ccc2cccc(O)c2n1 the results were Pf growth 48h 2.1µM*, Pf growth 96h inconclusive, NS1 inh 4%, Shiga inhibitor 44, Sm TGR block 5% and Cycloheximide cs 24.
O=C(N/N=C/c1c[nH]c2ccccc12)c1ccccc1Cl was read as Pf growth 48h 30%, Pf growth 96h 44%, NS1 inh 4%, Shiga inhibitor 55, Sm TGR block 4% and Cycloheximide cs 26*.
CCOC(=O)c1c(C)oc2c1C(=O)c1ccccc1C2=O was read as Pf growth 48h 0.74µM*, Pf growth 96h -3%, NS1 inh -32%, Shiga inhibitor 50*, Sm TGR block -19% and Cycloheximide cs 30*.
For N#C/C(=C\c1ccc(OC(=O)c2ccccn2)cc1)C(N)=O the results were Pf growth 48h -2%, Pf growth 96h 31%, NS1 inh -1%, Shiga inhibitor 30, Sm TGR block 40µM* and Cycloheximide cs -2.
C/C(=N\NC(N)=O)c1ccccc1 was read as Pf growth 48h 11%, Pf growth 96h 20%, NS1 inh -2%, Shiga inhibitor 18, Sm TGR block -25% and Cycloheximide cs -4.
